Test results reported in PubChem BioAssay (NCATS).

Molecular target: Nicotinamide N-methyltransferase (Homo sapiens) (UniProt P40261)
Experiment: Confirmatory Screen for Target Class Profiling of Small Molecule Inhibitors of Methyltransferases (AID 1745852)
Settings: MTase-Glo luminescence, SAH detection, recombinant enzyme; measured here: NNMT max response; stronger effect = lower value

Sequence of Nicotinamide N-methyltransferase (Homo sapiens) (P40261 whole entry, looked up): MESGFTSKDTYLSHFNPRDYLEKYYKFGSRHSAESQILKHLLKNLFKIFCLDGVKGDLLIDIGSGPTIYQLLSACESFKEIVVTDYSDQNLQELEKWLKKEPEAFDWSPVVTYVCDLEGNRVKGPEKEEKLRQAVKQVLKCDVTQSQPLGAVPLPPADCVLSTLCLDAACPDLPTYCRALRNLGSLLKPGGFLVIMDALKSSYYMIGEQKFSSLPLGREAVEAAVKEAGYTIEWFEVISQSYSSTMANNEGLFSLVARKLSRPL

Row | Compound | activity [%]
1 | C=CC(=O)Nc1ccc2ncnc(Nc3cccc(Br)c3)c2c1 | -38.9
2 | O=C(NCCCc1ccccc1)c1cccc(-c2cc(O)c3ncccc3c2)c1 | -28.1
3 | CCNC(=O)C#Cc1ccc2c(C(=Nc3ccc(CN(C)C)cc3)c3ccccc3)c(O)[nH]c2c1 | -31
4 | COc1ccccc1OCCNCC(O)CCOc1cccc2[nH]c3ccccc3c12 (stereo unspecified) | -4.12
5 | Cc1nnc(C[C@@H]2C=C(c3ccc(Cl)cc3)c3ccccc3-n3c(C)nnc32)o1 | -21
6 | COc1ccc(CCc2nc3c(C)c(-c4c(C)noc4C)c(C)cc3n2CCN2CCOCC2)cc1 | -28
7 | C[C@]12CC[C@@H]3c4ccc(O)c(O)c4CC[C@H]3[C@@H]1CCC2=O | -14.2
8 | CC12CCC3C1C(c1c(cc(O)c(C(=O)c4ccccc4)c1O)O2)C3(C)C (stereo unspecified) | -25.6
9 | C=C1C(=O)OC2/C=C(/C)C3=CC(=O)C(C)(CC(OC(=O)/C(C)=C/COC(C)=O)C12)O3 (stereo unspecified) | 0.146
10 | Cc1c[nH]c2ncnc(N3CCC(CN)(C(=O)Nc4cccc(OC(=O)N(C)C)c4)CC3)c12 | -59.8
11 | C=C1C(OC2OC(CO)C(O)C(O)C2O)CC2C(C)(C)C(O)CCC2(C)C1CC/C(C)=C\COC(=O)CC(=O)O (stereo unspecified) | 0
12 | CC(=O)OC/C(=C/C(=O)O)CC[C@@H]1C(C=O)=CC[C@@H]2C(C)(C)CCC[C@@]12C | -14
13 | Cc1sc2c(c1C)C(c1ccc(Cl)cc1)=N[C@H](CC(=O)NCCCCNC(=O)COc1cccc3c1C(=O)N([C@H]1CCC(=O)NC1=O)C3=O)c1nnc(C)n1-2 | -57.3
14 | CC(C)(O)C(=O)N1CCN(c2ccc(C(F)(F)F)c(C3=C(c4c[nH]c5ccccc45)C(=O)NC3=O)c2)CC1 | -37
15 | CCOC(=O)c1cnc2ccc(-c3cncc(NS(=O)(=O)c4ccccc4)c3)cn12 | -25.7
16 | Fc1ccc2c(CCNCc3cccc(OCC(F)(F)C(F)F)c3)c[nH]c2c1 | -8.62
17 | CC(C)c1cc2c(N3CCN(C4=NCC(C)(C)S4)CC3)ncnc2s1 | -65.8
18 | Clc1ccc(Cn2c(Cc3ccccc3)nc3ccccc32)cc1 | -51
19 | O=C(NCCCNc1nc(Nc2cccc(CN3CCOCC3)c2)ncc1C1CC1)C1CCC1 | -11.4

Row | Compound | activity [%]
20 | Cc1c(OCc2cccc(-c3ccc(C(=O)O)cc3)c2)cc2c(c1C)C(=O)C(C1CCCC1)C2 (stereo unspecified) | -40.4
21 | N#Cc1ccc(COC[C@H]2O[C@@H](n3c(NCc4ccc(Cl)c(Cl)c4)nc4c(N)ncnc43)[C@H](O)[C@@H]2O)cc1 | -79.6
22 | O=C(c1ccccc1)c1c(O)cc(O)cc1O[C@@H]1O[C@H](CO)[C@@H](O)[C@H](O)[C@H]1O | -5.29
23 | CCOC(=O)N1CCC(CN(Cc2ccc(Cl)cc2)Cc2ccc([N+](=O)[O-])s2)C1 (stereo unspecified) | -5.08
24 | C=CC(=O)Nc1cccc(Nc2nc(Nc3ccc(OCCOC)cc3)ncc2F)c1 | -65.2
25 | Nc1ncnc2c1c(-c1ccc(Oc3ccccc3)cc1)nn2[C@@H]1CCCNC1 | -54
26 | CCC(=C(c1ccc(OCCN2CCCC2)cc1)c1ccc(OCCN2CCCC2)cc1)c1ccccc1 | -3.61
27 | Cc1[nH]c(/C=C2\C(=O)Nc3ccc(S(=O)(=O)N(C)c4cccc(Cl)c4)cc32)c(C)c1C(=O)N1CCN(C)CC1 | -49.1
28 | COc1c2c(c(C)c3c1C(=O)OC3)O[C@@]1(C)C[C@@H](OC(C)=O)[C@]34O[C@](OC)(CC[C@]3(C)[C@H]1C2)OC4(C)C | -50.2
29 | COc1ccc(NC(=O)c2ccc(-c3ccc(C(=N)N)cc3C)cc2)cc1N1CCN(C)CC1 | -3.54
30 | COc1ccc(CCN(C)CCCOc2nsc(-c3ccccc3)n2)cc1OC | -34.1
31 | CC1(C)CC[C@]2(C(=O)O[C@@H]3O[C@H](CO)[C@@H](O)[C@H](O)[C@H]3O)CC[C@]3(C)C(=CCC4[C@@]5(C)CC[C@H](O[C@@H]6O[C@H](C(=O)O)[C@H](O)[C@H](O)[C@H]6O)C(C)(C)C5CC[C@]43C)[C@@H]2C1 (stereo partly specified) | -9.04
32 | Cc1cc(NC(=O)c2cccc(NC(=O)/C=C/CN(C)C)c2)ccc1Nc1nccc(-c2cccnc2)n1 | -3.09
33 | CC(C)(O)c1ccc2c(c1)ncn2-c1cccc(-c2ccccc2C#N)c1 | -41.8
34 | O=S1(=O)CCN(Cc2cc(NCC3CCOCC3)c3[nH]c(-c4ccccc4)cc3c2)CC1 | -6.86
35 | CCC(=O)N1CCOc2c(cc(-c3ccc(OC)c(OC)c3)cc2OC[C@H]2CCCN(C)C2)C1 | -10.5
36 | CN(C)CC1CCn2c(c(C3=C(c4cn(C)c5ccccc45)C(=O)NC3=O)c3ccccc32)C1 (stereo unspecified) | -44.5
37 | COC(=O)CC1OC(C)C2=C(O)c3c(O)cccc3C(=O)C23OC13 (stereo unspecified) | -0.835
38 | COc1cc2ncnc(Nc3cccc(I)c3)c2cc1OC | -40.1

Molecular target: Phenylethanolamine N-methyltransferase (Homo sapiens) (UniProt P11086)
Sequence (P11086 whole entry, looked up): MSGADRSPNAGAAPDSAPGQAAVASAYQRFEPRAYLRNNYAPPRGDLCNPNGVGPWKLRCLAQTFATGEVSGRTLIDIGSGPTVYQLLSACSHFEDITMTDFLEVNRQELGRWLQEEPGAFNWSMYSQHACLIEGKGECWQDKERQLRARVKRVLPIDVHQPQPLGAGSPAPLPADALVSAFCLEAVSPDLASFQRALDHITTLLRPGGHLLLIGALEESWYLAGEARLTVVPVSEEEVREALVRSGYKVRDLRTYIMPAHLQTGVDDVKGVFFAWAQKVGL
Experiment: as above
Settings: MTase-Glo luminescence, SAH detection, recombinant enzyme; measured here: PNMT max response; stronger effect = lower value

Row | Compound | activity [%]
39 | C=CC(=O)Nc1ccc2ncnc(Nc3cccc(Br)c3)c2c1 | -49.9
40 | O=C(NCCCc1ccccc1)c1cccc(-c2cc(O)c3ncccc3c2)c1 | 4.23
41 | CCNC(=O)C#Cc1ccc2c(C(=Nc3ccc(CN(C)C)cc3)c3ccccc3)c(O)[nH]c2c1 | -19.5
42 | COc1ccccc1OCCNCC(O)CCOc1cccc2[nH]c3ccccc3c12 (stereo unspecified) | -93.1
43 | Cc1nnc(C[C@@H]2C=C(c3ccc(Cl)cc3)c3ccccc3-n3c(C)nnc32)o1 | 3.69
44 | COc1ccc(CCc2nc3c(C)c(-c4c(C)noc4C)c(C)cc3n2CCN2CCOCC2)cc1 | 1.27
45 | C[C@]12CC[C@@H]3c4ccc(O)c(O)c4CC[C@H]3[C@@H]1CCC2=O | -20.6
46 | CC12CCC3C1C(c1c(cc(O)c(C(=O)c4ccccc4)c1O)O2)C3(C)C (stereo unspecified) | -30.9
47 | C=C1C(=O)OC2/C=C(/C)C3=CC(=O)C(C)(CC(OC(=O)/C(C)=C/COC(C)=O)C12)O3 (stereo unspecified) | -3.18
48 | Cc1c[nH]c2ncnc(N3CCC(CN)(C(=O)Nc4cccc(OC(=O)N(C)C)c4)CC3)c12 | -19.2
49 | C=C1C(OC2OC(CO)C(O)C(O)C2O)CC2C(C)(C)C(O)CCC2(C)C1CC/C(C)=C\COC(=O)CC(=O)O (stereo unspecified) | 2.99
50 | CC(=O)OC/C(=C/C(=O)O)CC[C@@H]1C(C=O)=CC[C@@H]2C(C)(C)CCC[C@@]12C | -7.72
51 | Cc1sc2c(c1C)C(c1ccc(Cl)cc1)=N[C@H](CC(=O)NCCCCNC(=O)COc1cccc3c1C(=O)N([C@H]1CCC(=O)NC1=O)C3=O)c1nnc(C)n1-2 | 3.3
52 | CC(C)(O)C(=O)N1CCN(c2ccc(C(F)(F)F)c(C3=C(c4c[nH]c5ccccc45)C(=O)NC3=O)c2)CC1 | -34.7
53 | CCOC(=O)c1cnc2ccc(-c3cncc(NS(=O)(=O)c4ccccc4)c3)cn12 | -35.9
54 | Fc1ccc2c(CCNCc3cccc(OCC(F)(F)C(F)F)c3)c[nH]c2c1 | -13.2
55 | CC(C)c1cc2c(N3CCN(C4=NCC(C)(C)S4)CC3)ncnc2s1 | -7.2
56 | Clc1ccc(Cn2c(Cc3ccccc3)nc3ccccc32)cc1 | -7.3
57 | O=C(NCCCNc1nc(Nc2cccc(CN3CCOCC3)c2)ncc1C1CC1)C1CCC1 | -23.2

Row | Compound | activity [%]
58 | Cc1c(OCc2cccc(-c3ccc(C(=O)O)cc3)c2)cc2c(c1C)C(=O)C(C1CCCC1)C2 (stereo unspecified) | -6.25
59 | N#Cc1ccc(COC[C@H]2O[C@@H](n3c(NCc4ccc(Cl)c(Cl)c4)nc4c(N)ncnc43)[C@H](O)[C@@H]2O)cc1 | -74.2
60 | O=C(c1ccccc1)c1c(O)cc(O)cc1O[C@@H]1O[C@H](CO)[C@@H](O)[C@H](O)[C@H]1O | -6.01
61 | CCOC(=O)N1CCC(CN(Cc2ccc(Cl)cc2)Cc2ccc([N+](=O)[O-])s2)C1 (stereo unspecified) | -5.01
62 | C=CC(=O)Nc1cccc(Nc2nc(Nc3ccc(OCCOC)cc3)ncc2F)c1 | -40.1
63 | Nc1ncnc2c1c(-c1ccc(Oc3ccccc3)cc1)nn2[C@@H]1CCCNC1 | -19
64 | CCC(=C(c1ccc(OCCN2CCCC2)cc1)c1ccc(OCCN2CCCC2)cc1)c1ccccc1 | -4.76
65 | Cc1[nH]c(/C=C2\C(=O)Nc3ccc(S(=O)(=O)N(C)c4cccc(Cl)c4)cc32)c(C)c1C(=O)N1CCN(C)CC1 | -9.35
66 | COc1c2c(c(C)c3c1C(=O)OC3)O[C@@]1(C)C[C@@H](OC(C)=O)[C@]34O[C@](OC)(CC[C@]3(C)[C@H]1C2)OC4(C)C | -7.63
67 | COc1ccc(NC(=O)c2ccc(-c3ccc(C(=N)N)cc3C)cc2)cc1N1CCN(C)CC1 | -6.51
68 | COc1ccc(CCN(C)CCCOc2nsc(-c3ccccc3)n2)cc1OC | -10.5
69 | CC1(C)CC[C@]2(C(=O)O[C@@H]3O[C@H](CO)[C@@H](O)[C@H](O)[C@H]3O)CC[C@]3(C)C(=CCC4[C@@]5(C)CC[C@H](O[C@@H]6O[C@H](C(=O)O)[C@H](O)[C@H](O)[C@H]6O)C(C)(C)C5CC[C@]43C)[C@@H]2C1 (stereo partly specified) | -2.05
70 | Cc1cc(NC(=O)c2cccc(NC(=O)/C=C/CN(C)C)c2)ccc1Nc1nccc(-c2cccnc2)n1 | -2.64
71 | CC(C)(O)c1ccc2c(c1)ncn2-c1cccc(-c2ccccc2C#N)c1 | -37.6
72 | O=S1(=O)CCN(Cc2cc(NCC3CCOCC3)c3[nH]c(-c4ccccc4)cc3c2)CC1 | -4.93
73 | CCC(=O)N1CCOc2c(cc(-c3ccc(OC)c(OC)c3)cc2OC[C@H]2CCCN(C)C2)C1 | -9.1
74 | CN(C)CC1CCn2c(c(C3=C(c4cn(C)c5ccccc45)C(=O)NC3=O)c3ccccc32)C1 (stereo unspecified) | -10.7
75 | COC(=O)CC1OC(C)C2=C(O)c3c(O)cccc3C(=O)C23OC13 (stereo unspecified) | -0.505
76 | COc1cc2ncnc(Nc3cccc(I)c3)c2cc1OC | -56.9
